Several values for one entry are separate records, joined by “and”; a condition that tells them apart may be missing. Equal values may be shown once. Among all 5,500 compounds or so, about 2,000 (36%) were called active. Another 18% or so got no clear call; they are omitted. Cut-off read from the data, not from the text of the source: active = normalized growth mostly below about 0.91 (no sharp cut-off); inconclusive = no clear call, values can overlap the other calls; inactive = mostly above about 0.92. This is one part of the list.
Experiment: chemical genetic growth profiling, strain panel (AID 1159580);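 note: tested at 20 µM; growth read once vehicle control cultures reached saturation at 30 °C; 1 = growth at the plate median or of vehicle wells; lower values mean less growth of the strain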
Details: S. cerevisiae deletion strains, growth OD

Measured: normalized growth

c1ccc2c(c1)[nH]c1cnccc12
inactive: locus YAL021C, strain ccr4, stronger effect = lower value 1.01 | locus YAL026C, strain drs2, stronger effect = lower value 1.01 | locus YAL030W, strain snc1, stronger effect = lower value 0.999 | locus YBL061C, strain skt5, stronger effect = lower value 0.991 | locus YBR009C, strain hhf1, stronger effect = lower value 1 | locus YBR021W, strain FUR4, stronger effect = lower value 1.05 | locus YBR023C, strain chs3, stronger effect = lower value 0.993 | locus YBR171W, strain sec66, stronger effect = lower value 0.99 | locus YBR229C, strain ROT2, stronger effect = lower value 1.01 | locus YBR231C, strain swc5, stronger effect = lower value 0.999 | locus YBR279W, strain paf1, stronger effect = lower value 1 | locus YCL011C, strain gbp2, stronger effect = lower value 0.998 | locus YCL016C, strain dcc1, stronger effect = lower value 0.999 | locus YCL029C, strain bik1, stronger effect = lower value 0.975 | locus YCL061C, strain MRC1, stronger effect = lower value 0.997 | locus YCL069W, strain vba3, stronger effect = lower value 1 | locus YCR088W, strain abp1, stronger effect = lower value 1 | locus YDL005C, strain med2, stronger effect = lower value 0.989 | locus YDL035C, strain GPR1, stronger effect = lower value 0.991 | locus YDL040C, strain nat1, stronger effect = lower value 0.995 | locus YDL074C, strain BRE1, stronger effect = lower value 0.977 | locus YDL101C, strain DUN1, stronger effect = lower value 0.986 | locus YDL134C, strain PPH21, stronger effect = lower value 1.08 | locus YDL185W, strain tfp1, stronger effect = lower value 0.954 | locus YDL192W, strain arf1, stronger effect = lower value 0.979 | locus YDR001C, strain nth1, stronger effect = lower value 1 | locus YDR069C, strain doa4, stronger effect = lower value 0.977 | locus YDR101C, strain arx1, stronger effect = lower value 0.961 | locus YDR137W, strain rgp1, stronger effect = lower value 0.958 | locus YDR159W, strain sac3, stronger effect = lower value 1.01 | locus YDR162C, strain NBP2, stronger effect = lower value 1.01 | locus YDR195W, strain ref2 0.995 | locus YDR297W, strain sur2, stronger effect = lower value 0.999 | locus YDR318W, strain mcm21, stronger effect = lower value 1.01 | locus YDR334W, strain swr1, stronger effect = lower value 0.998 | locus YDR335W, strain msn5, stronger effect = lower value 0.999 | locus YDR388W, stronger effect = lower value 0.996 | locus YDR392W, strain spt3, stronger effect = lower value 0.967 | locus YDR502C, strain sam2, stronger effect = lower value 0.994 | locus YEL003W, strain gim4, stronger effect = lower value 1 | locus YEL037C, strain rad23, stronger effect = lower value 1.03 | locus YEL061C, strain CIN8 (second series), stronger effect = lower value 1.01 | locus YEL061C, strain CIN8, stronger effect = lower value 0.99 | locus YER015W, strain faa2, stronger effect = lower value 0.982 | locus YER016W, strain bim1, stronger effect = lower value 0.992 | locus YER110C, stronger effect = lower value 0.964 | locus YER111C, strain swi4, stronger effect = lower value 0.984 | locus YER155C, strain BEM2 (second series), stronger effect = lower value 0.965 | locus YER155C, strain BEM2, stronger effect = lower value 1 | locus YER167W, strain BCK2, stronger effect = lower value 1.02 | locus YFR010W, strain ubp6, stronger effect = lower value 1 | locus YGL078C, strain dbp3, stronger effect = lower value 0.981 | locus YGL086W, strain mad1, stronger effect = lower value 0.948 | locus YGL167C, strain pmr1, stronger effect = lower value 0.998 | locus YGL173C, strain kem1, stronger effect = lower value 0.997 | locus YGL227W, strain vid30, stronger effect = lower value 0.999 | locus YGL240W, strain doc1, stronger effect = lower value 0.991 | locus YGL248W, strain PDE1, stronger effect = lower value 1.01 | locus YGL253W, strain hxk2, stronger effect = lower value 1.01 | locus YGR135W, strain pre9, stronger effect = lower value 1 | locus YGR229C, strain SMI1, stronger effect = lower value 1.02 | locus YGR252W, strain gcn5, stronger effect = lower value 1.19 | locus YHR013C, strain ard1, stronger effect = lower value 1.02 | locus YHR027C, strain rpn1, stronger effect = lower value 0.993 | locus YHR030C, strain SLT2, stronger effect = lower value 1 and 1.03 | locus YHR079C, strain IRE1 (second series), stronger effect = lower value 0.984 | locus YHR079C, strain IRE1, stronger effect = lower value 1.03 | locus YHR094C, strain hxt1, stronger effect = lower value 0.994 | locus YHR129C, strain ARP1, stronger effect = lower value 1 | locus YHR142W, strain chs7, stronger effect = lower value 1.01 | locus YHR200W, strain rpn10, stronger effect = lower value 0.98 | locus YIL066C, strain RNR3, stronger effect = lower value 1.01 | locus YIL073C, strain SPO22, stronger effect = lower value 0.995 | locus YIL125W, strain kgd1, stronger effect = lower value 0.992 | locus YIR030C, strain dcg1, stronger effect = lower value 0.991 | locus YJL092W, strain hpr5, stronger effect = lower value 0.995 | locus YJL095W, strain BCK1 (second series), stronger effect = lower value 0.999 | locus YJL095W, strain BCK1, stronger effect = lower value 1 and 1.01 | locus YJL115W, strain asf1, stronger effect = lower value 0.996 | locus YJL129C, strain trk1, stronger effect = lower value 1.01 | locus YJL134W, strain LCB3, stronger effect = lower value 1 | locus YJL154C, strain vps35, stronger effect = lower value 1 | locus YJL164C, strain tpk1, stronger effect = lower value 1.01 | locus YJL166W, strain qcr8, stronger effect = lower value 1 | locus YJL168C, strain set2, stronger effect = lower value 0.979 | locus YJL187C, strain SWE1 (second series), stronger effect = lower value 0.986 | locus YJL187C, strain SWE1, stronger effect = lower value 0.995 | locus YJR043C, strain POL32, stronger effect = lower value 1.04
